Test results published in the supplement of paper PMC11732987, “Enantioselective OTUD7B fragment discovery through chemoproteomics screening and high-throughput optimisation” (Communications Chemistry, 2025).
Unmarked numbers belong to inactive results.

Experiments:
Experiment in all cases: log2 ratio of Biotin-Ahx-Ub-VS probe labelling (fragment/DMSO); higher = less target engagement (more negative = stronger competition), active = hit call of the paper (q ≤ 0.05, log2 ratio ≤ -1)
Settings in all cases: compound concentration: 200 uM; treatment time: 3 h
OTUD6B = target: T1, OTUD6B (UniProt Q8N6M0)
T1 sequence (whole entry): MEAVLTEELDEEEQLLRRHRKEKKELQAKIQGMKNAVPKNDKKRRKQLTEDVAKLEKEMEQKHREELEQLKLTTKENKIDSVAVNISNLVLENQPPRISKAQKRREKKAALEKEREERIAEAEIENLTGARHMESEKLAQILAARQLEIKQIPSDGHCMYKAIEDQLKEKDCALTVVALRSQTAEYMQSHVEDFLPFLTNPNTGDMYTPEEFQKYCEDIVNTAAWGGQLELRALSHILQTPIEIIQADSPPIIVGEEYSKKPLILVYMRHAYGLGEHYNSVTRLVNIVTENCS
Outline: (§1)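 HEK293T lysate, 495 µg per sample in Tris/CHAPS/IGEPAL buffer with protease inhibitors, was treated in triplicate with fragment at 200 µM or vehicle for 3 h and then with Biotin-Ahx-Ub-VS at 0.5 µM final for 1 h. Labelled DUBs were NeutrAvidin-enriched, digested with LysC and trypsin, and run by diaPASEF LC-MS/MS. Spectronaut label-free quantities were global-median-normalised, and values are average log2 fragment/vehicle ratios by unpaired t-test on proteins with ≥2 unique peptides.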

OTUD7B = target: T2, OTUD7B (UniProt Q6GQQ9)
T2 sequence (whole entry): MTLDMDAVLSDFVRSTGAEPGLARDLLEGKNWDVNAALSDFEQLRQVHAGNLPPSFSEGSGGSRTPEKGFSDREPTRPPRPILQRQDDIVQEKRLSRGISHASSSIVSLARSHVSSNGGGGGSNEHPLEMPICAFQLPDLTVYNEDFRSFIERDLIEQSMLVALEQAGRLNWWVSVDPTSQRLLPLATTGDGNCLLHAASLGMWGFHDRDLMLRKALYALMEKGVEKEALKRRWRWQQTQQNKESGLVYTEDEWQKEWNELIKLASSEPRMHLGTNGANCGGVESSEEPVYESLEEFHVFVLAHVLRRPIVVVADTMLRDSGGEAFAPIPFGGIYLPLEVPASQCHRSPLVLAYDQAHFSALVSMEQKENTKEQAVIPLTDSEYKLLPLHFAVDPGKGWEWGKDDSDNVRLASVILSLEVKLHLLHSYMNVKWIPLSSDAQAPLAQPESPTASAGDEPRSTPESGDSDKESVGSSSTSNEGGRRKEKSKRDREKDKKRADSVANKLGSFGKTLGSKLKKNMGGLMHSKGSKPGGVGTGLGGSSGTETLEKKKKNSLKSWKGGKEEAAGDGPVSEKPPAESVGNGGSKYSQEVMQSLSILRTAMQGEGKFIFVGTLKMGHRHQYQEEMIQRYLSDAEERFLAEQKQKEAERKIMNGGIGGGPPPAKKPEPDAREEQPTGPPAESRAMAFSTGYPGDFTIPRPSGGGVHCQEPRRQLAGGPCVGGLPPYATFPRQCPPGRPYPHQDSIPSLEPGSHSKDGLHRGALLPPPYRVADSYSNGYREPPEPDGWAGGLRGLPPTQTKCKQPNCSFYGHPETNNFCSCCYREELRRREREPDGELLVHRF
Outline: as §1

PRPF8 = PRPF8 (UniProt Q6P2Q9)
Outline: as §1

PSMD7 = target: T3, PSMD7 (UniProt P51665)
T3 sequence (whole entry): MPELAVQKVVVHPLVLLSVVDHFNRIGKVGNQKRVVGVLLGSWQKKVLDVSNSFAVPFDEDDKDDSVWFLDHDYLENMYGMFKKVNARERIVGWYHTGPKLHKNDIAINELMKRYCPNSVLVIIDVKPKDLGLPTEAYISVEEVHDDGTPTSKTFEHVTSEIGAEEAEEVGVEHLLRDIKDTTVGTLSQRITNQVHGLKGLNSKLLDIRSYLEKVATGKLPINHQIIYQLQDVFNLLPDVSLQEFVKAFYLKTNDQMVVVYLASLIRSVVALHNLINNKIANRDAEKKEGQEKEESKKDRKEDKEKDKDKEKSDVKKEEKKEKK
Outline: as §1

UCHL1 = UCHL1 (UniProt P09936)
Sequence of UCHL1 (P09936 whole entry, looked up): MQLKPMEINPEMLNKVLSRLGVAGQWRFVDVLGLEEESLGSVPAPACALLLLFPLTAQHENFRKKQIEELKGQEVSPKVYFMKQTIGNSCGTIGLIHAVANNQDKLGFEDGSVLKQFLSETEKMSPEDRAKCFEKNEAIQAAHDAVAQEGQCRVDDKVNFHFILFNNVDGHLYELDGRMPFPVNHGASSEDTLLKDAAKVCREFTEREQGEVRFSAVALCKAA
Outline: as §1

UCHL3 = target: T4, UCHL3 (UniProt P15374)
T4 sequence (whole entry): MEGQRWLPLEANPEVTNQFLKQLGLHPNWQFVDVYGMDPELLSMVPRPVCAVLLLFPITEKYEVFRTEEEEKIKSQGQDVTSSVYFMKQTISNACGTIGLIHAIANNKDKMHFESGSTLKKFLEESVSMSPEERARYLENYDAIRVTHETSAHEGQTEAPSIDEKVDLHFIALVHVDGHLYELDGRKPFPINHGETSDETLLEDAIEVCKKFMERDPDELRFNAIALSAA
Outline: as §1

UCHL5 = target: T5, UCHL5 (UniProt Q9Y5K5)
T5 sequence (whole entry): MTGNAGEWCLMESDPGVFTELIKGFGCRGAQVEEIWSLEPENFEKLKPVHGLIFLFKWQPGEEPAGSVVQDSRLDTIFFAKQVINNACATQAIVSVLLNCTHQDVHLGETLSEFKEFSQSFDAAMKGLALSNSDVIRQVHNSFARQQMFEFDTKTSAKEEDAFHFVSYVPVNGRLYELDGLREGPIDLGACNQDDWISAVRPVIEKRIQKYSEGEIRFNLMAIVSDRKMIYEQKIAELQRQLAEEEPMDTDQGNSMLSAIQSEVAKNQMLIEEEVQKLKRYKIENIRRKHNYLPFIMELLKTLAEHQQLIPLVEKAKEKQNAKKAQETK
Outline: as §1

USP10 = USP10 (UniProt Q14694)
Sequence of USP10 (Q14694 whole entry): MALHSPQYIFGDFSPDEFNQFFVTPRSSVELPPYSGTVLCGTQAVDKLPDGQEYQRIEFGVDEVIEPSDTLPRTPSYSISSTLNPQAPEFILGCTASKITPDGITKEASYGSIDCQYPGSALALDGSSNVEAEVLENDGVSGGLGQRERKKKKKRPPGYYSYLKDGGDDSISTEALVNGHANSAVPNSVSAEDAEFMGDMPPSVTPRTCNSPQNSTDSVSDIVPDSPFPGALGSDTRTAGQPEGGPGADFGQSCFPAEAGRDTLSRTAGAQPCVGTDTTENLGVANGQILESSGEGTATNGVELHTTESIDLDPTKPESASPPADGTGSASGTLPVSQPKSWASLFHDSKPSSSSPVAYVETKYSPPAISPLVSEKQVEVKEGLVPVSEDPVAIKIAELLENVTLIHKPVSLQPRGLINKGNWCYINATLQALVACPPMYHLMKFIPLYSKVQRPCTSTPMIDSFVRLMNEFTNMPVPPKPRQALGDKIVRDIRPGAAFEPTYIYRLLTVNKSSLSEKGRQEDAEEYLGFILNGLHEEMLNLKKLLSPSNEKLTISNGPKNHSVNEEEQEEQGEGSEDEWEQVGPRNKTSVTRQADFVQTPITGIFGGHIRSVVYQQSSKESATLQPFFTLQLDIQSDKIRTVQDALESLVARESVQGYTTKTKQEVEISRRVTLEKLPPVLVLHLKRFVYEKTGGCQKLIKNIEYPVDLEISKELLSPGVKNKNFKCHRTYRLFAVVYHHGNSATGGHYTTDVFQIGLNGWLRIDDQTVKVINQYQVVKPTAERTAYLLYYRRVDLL
Outline: as §1

USP15 = target: T6, USP15 (UniProt Q9Y4E8)
T6 sequence (whole entry): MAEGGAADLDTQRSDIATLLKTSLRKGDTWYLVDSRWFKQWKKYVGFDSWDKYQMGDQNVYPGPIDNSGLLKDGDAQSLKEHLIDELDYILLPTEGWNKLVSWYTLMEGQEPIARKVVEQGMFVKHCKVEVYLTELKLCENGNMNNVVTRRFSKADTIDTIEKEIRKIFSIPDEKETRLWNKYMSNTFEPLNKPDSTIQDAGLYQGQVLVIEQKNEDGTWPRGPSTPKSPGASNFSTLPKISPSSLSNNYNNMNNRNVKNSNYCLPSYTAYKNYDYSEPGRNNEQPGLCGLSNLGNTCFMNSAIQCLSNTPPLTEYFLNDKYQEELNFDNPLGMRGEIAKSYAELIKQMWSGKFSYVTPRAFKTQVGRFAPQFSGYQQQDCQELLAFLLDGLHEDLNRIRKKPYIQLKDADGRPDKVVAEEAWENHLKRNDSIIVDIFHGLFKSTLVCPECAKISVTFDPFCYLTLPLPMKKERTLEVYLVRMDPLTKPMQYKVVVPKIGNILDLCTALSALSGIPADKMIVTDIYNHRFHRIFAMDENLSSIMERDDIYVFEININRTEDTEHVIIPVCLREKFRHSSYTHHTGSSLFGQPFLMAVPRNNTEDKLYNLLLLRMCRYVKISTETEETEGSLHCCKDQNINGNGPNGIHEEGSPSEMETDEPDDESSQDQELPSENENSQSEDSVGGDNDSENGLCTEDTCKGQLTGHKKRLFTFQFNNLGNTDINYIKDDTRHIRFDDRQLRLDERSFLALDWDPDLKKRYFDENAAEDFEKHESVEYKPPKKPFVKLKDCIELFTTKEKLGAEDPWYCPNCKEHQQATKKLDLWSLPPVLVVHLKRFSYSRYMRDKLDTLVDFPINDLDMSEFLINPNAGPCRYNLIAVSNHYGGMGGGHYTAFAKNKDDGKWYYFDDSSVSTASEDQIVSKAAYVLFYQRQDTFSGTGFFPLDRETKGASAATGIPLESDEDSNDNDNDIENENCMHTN
Outline: as §1

USP16 = USP16 (UniProt Q9Y5T5)
Sequence of USP16 (Q9Y5T5 whole entry, looked up): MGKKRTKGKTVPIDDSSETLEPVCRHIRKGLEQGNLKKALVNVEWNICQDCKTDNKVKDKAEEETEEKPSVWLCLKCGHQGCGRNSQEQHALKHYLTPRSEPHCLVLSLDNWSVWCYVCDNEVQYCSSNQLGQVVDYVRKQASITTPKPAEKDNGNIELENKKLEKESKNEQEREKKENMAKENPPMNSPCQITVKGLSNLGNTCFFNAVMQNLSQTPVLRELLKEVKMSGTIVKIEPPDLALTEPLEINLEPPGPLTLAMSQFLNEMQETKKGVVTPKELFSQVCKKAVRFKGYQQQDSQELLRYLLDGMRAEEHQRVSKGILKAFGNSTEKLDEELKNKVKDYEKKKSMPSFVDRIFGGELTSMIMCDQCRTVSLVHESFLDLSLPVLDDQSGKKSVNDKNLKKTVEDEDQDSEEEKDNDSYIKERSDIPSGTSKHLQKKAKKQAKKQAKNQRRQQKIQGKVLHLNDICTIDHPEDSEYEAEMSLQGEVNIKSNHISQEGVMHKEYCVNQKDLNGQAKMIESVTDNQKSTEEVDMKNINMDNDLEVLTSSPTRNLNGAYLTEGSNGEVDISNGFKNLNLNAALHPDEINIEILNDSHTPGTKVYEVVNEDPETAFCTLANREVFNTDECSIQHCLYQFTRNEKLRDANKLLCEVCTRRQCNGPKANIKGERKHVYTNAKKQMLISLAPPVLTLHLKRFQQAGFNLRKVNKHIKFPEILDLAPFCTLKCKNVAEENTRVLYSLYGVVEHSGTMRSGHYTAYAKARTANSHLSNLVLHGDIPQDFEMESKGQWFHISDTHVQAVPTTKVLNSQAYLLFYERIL
Outline: as §1

`O=C(CCl)N1CCCCC12CCOCC2` was tested. Which “log2 ratio of Biotin-Ahx-Ub-VS probe labelling” value (“log2 ratio” for short) (OTUD6B) did it give?
Its value is -0.371.

And the “log2 ratio” value (OTUD7B)?
The value was -0.652.

What about the “log2 ratio” value (PRPF8) of the same compound?
The value was -0.0698.

And the “log2 ratio” value (PSMD7)?
Its value is -0.183.

What about the “log2 ratio” value (UCHL1) of the same compound?
Its value is -2.07 (active).

What about the “log2 ratio” value (UCHL3) of the same compound?
Its value is -0.176.

What about the “log2 ratio” value (UCHL5) of the same compound?
Its value is -0.503.

And the “log2 ratio” value (USP10)?
Its value is -0.064.

What about the “log2 ratio” value (USP15) of the same compound?
Its value is -0.474.

And the “log2 ratio” value (USP16)?
Its value is -0.51.
